Measured values reported in article PMC7862700, “An all-to-all approach to the identification of sequence-specific readers for epigenetic DNA modifications on cytosine”.

Key:
Assay in all cases: DAPPL (digital affinity profiling via proximity ligation, sequencing); 10 mM Tris-HCl pH 7.5, 50 mM NaCl, 1 mM DTT, 4% glycerol, room temperature, 30 min; GST-TFs on glutathione beads, 16-mer random dsDNA library, 0.1% formaldehyde crosslink after washing; high values mean tight binding
Conditions in all cases: protein: recombinant; tags: N-terminal GST; dsDNA, one strand shown
FLI1 = molecular target: T1, FLI1 (Homo sapiens, UniProt Q01543 1-452)
T1 sequence: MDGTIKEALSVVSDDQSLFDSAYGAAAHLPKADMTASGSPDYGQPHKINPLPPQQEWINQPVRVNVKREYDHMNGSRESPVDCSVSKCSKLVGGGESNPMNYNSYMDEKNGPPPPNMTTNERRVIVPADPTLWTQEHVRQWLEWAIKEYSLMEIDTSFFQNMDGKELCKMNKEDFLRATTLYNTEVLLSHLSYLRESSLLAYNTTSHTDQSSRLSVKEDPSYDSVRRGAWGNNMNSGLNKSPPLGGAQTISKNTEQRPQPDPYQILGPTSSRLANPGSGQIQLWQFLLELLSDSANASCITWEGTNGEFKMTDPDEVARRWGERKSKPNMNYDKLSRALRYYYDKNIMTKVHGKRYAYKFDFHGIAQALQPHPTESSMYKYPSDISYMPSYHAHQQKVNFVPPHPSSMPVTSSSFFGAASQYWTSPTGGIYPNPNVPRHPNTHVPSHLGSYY
Summary of the method: (§1)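 Binding signal is each hexamer's read frequency for a factor divided by its frequency in the tag-only sample. The factors were GST-fused human transcription factors from yeast, captured on glutathione beads, DNA-barcoded and pooled with that sample. Pools were incubated with 200 nmole of a random double-stranded 16-mer DNA library in Tris/NaCl/DTT/glycerol buffer at room temperature for 30 min, then washed, crosslinked with 0.1% formaldehyde, proximity-ligated with BsaI/T4 ligase (1 h, 37 °C), PCR-amplified and sequenced on an Illumina NextSeq500.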

ELK1 = molecular target: T2, ELK1 (Homo sapiens, UniProt P19419 1-428)
T2 sequence: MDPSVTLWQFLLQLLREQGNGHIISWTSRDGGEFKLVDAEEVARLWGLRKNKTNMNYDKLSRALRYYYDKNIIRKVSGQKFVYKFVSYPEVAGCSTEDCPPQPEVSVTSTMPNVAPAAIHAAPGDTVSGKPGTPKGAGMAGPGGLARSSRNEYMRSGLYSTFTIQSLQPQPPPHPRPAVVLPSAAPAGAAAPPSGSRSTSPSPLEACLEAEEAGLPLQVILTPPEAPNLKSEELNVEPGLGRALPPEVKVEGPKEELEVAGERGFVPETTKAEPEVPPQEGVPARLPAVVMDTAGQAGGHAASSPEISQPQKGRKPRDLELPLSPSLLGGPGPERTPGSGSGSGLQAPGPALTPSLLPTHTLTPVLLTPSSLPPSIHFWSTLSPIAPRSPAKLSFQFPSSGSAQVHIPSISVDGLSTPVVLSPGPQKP
Summary of the method: as §1

GABPA = molecular target: T3, GABPA (Homo sapiens, UniProt Q06546 1-454)
T3 sequence: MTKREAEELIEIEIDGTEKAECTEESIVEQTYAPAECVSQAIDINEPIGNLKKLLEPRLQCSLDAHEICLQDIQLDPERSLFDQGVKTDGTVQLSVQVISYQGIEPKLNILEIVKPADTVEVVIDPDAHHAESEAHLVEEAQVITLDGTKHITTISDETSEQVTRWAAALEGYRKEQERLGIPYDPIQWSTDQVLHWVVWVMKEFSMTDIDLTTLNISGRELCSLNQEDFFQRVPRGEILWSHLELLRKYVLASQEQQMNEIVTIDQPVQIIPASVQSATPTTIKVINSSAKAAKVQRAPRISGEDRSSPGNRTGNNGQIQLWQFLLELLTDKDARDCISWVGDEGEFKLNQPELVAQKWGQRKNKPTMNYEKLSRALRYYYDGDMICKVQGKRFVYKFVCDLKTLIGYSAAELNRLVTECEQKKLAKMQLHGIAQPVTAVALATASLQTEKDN
Summary of the method: as §1

ERG = molecular target: T4, ERG (Homo sapiens, UniProt P11308 1-479)
T4 sequence: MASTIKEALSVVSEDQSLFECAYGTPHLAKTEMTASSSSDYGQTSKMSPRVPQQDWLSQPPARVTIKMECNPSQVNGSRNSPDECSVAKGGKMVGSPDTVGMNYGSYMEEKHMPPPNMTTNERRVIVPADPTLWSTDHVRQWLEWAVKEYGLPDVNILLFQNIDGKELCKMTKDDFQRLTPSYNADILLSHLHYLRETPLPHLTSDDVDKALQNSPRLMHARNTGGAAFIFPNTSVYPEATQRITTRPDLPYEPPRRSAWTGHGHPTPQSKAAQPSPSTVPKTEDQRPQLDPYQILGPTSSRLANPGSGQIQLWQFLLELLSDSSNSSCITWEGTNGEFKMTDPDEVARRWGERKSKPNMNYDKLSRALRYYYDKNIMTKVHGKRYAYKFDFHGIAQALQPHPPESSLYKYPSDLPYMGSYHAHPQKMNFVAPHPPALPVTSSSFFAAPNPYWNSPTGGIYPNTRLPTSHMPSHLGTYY
Summary of the method: as §1

ELF1 = ELF1 (Homo sapiens, UniProt P32519 1-619)
Summary of the method: as §1

EHF = molecular target: T5, EHF (Homo sapiens, UniProt Q9NZC4 1-300)
T5 sequence: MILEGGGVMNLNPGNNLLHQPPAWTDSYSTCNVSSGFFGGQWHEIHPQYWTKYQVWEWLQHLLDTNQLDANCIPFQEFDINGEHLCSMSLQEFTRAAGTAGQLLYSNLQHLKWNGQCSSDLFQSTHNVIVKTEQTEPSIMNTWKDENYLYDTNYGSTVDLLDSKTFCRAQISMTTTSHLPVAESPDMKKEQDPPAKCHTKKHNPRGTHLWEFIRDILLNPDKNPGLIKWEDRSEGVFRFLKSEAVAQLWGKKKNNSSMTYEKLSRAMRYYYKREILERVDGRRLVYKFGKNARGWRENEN
Summary of the method: as §1

SPI1 = SPI1 (Homo sapiens, UniProt P17947 1-270)
Summary of the method: as §1

SPIB = SPIB (Homo sapiens, UniProt Q01892 1-262)
Summary of the method: as §1

ELK3 = molecular target: T6, ELK3 (Homo sapiens, UniProt P41970 1-407)
T6 sequence: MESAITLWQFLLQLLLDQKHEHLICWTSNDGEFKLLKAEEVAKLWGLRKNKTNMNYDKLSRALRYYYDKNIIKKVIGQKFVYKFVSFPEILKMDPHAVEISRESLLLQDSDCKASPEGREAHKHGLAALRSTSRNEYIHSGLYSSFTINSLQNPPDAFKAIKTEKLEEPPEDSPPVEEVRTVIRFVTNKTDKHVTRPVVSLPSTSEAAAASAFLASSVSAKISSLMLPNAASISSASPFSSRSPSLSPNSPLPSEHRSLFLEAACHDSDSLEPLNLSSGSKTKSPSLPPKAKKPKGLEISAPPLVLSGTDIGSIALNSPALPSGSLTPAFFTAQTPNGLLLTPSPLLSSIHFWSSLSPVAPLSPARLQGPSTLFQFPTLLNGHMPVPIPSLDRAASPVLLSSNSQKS
Summary of the method: as §1

ELF1, sequence (P32519 whole entry): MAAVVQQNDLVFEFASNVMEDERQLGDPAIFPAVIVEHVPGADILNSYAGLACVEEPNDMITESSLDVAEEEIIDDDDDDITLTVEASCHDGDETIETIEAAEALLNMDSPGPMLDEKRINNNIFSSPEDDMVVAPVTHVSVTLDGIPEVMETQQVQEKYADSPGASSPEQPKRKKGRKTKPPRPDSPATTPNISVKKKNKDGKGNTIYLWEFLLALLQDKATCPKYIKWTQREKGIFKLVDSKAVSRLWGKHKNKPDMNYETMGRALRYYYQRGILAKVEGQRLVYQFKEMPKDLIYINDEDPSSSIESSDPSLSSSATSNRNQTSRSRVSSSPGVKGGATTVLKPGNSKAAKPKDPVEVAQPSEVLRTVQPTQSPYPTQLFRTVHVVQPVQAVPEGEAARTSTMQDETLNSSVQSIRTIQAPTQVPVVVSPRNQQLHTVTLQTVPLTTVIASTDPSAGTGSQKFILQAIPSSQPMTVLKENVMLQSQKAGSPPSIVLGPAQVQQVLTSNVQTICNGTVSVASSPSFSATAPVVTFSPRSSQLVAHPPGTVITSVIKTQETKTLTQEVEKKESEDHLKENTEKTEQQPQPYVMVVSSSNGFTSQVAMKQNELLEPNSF
SPIB, sequence (Q01892 whole entry): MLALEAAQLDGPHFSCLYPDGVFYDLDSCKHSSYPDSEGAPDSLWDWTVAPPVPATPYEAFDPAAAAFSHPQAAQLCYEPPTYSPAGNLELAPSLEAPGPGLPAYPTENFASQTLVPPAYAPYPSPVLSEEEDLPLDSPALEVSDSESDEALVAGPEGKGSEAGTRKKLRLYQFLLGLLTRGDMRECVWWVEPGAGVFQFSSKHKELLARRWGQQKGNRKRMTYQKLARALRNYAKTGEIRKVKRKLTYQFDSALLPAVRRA

TACGCC was tested, and the binding signal (FLI1) was 1.39 fold enrichment (6-mer frequency, TF over GST control), the binding signal (ELK1) was 1.22 fold enrichment (6-mer frequency, TF over GST control) and the binding signal (GABPA) was 1.3 fold enrichment (6-mer frequency, TF over GST control). The binding signal (ERG) was 1.16 fold enrichment (6-mer frequency, TF over GST control), the binding signal (ELF1) was 1.28 fold enrichment (6-mer frequency, TF over GST control) and the binding signal (EHF) was 1.18 fold enrichment (6-mer frequency, TF over GST control). For the same sequence, the binding signal (SPI1) was 1.18 fold enrichment (6-mer frequency, TF over GST control), the binding signal (SPIB) was 1.18 fold enrichment (6-mer frequency, TF over GST control) and the binding signal (ELK3) was 1.23 fold enrichment (6-mer frequency, TF over GST control).
